This passage reports outcome results from PubChem BioAssay AID2284359 (EPA ToxCast).

Records with an inconclusive call do not appear. Active and inactive are the calls of the source. Rule for the calls: active = hit-call score of the fitted dose curve at least 0.9, where 1 is the maximum; inconclusive = response in the unintended direction; inactive = score below 0.9.

A short description of this assay: ATG_M_06_EcoTox2: Attagene TRANS-FACTORIAL EcoTox-2 HepG2 Assay for M06 Transcription Factor (Internal Marker). On the procedure:
ATG_EcoTox2 is a cell-based, multiplexed assay created by modifying the existing Attagene TRANS-FACTORIAL system to include a panel of nuclear receptors from some or all the following species: human (Homo sapiens), african clawed frog (Xenopus laevis), rainbow trout (Oncorhynchus mykiss), japanese medaka (Oryzias latipes), and zebrafish (Danio rerio). The ECOTOX2-FACTORIAL format uses HepG2, a human liver cell line, with measurements taken at 24 hours after chemical dosing in a 24-well plate. ATG_M_06_EcoTox2 is one of 29 assay components calculated in the ATG_EcoTox2 assay. It is designed to make measurements of mRNA induction, a form of inducible reporter, as detected with fluorescence intensity signals by Reverse transcription polymerase chain reaction (RT-PCR) and Capillary electrophoresis technology.The assay endpoint ATG_M_06_EcoTox2 was analyzed in the positive analysis fitting direction relative to DMSO as the negative control and baseline of activity. Using a type of inducible reporter, measures of mRNA for gain-of-signal activity can be used to understand the background control at the transcription factor-level as they relate to the gene. Furthermore, this assay endpoint can be referred to as a secondary readout, because this assay has produced multiple assay endpoints where this one serves a background control function. To generalize the intended target to other relatable targets, this assay endpoint is annotated to the background measurement intended target family, where the subfamily is internal marker.
Human liver HepG2 cells are transiently transfected with multiple reporter transcription units (MRTUs) in 6-well plates using FuGene 6 reagent (Roche; 3 ml FuGene/1 mg DNA). The MRTU constructs are regulated by a cis-regulating element (promoter). Each RTU expresses a GAL4-UAS that regulates the transcription of a nearby target reporter gene sequence. A major difference between the CIS and TRANS system is that in CIS activities of endogenous TFs are measured, whereas the TRANS assay evaluates changes in activities of exogenous, chimeric NR-Gal4 proteins. […] At the end of 24 hour incubation, total RNA was isolated using TriZol reagent (Invitrogen). The isolated RNA is then reverse-transcribed using oligo(dT) primer and Mo-MLV reverse transcriptase (Invitrogen) with DNAse I (Ambion) treatment for 30 min. The one-tenth of the produced cDNA was amplified by PCR using Taq DNA polymerase (Invitrogen) and two reporter sequence-specific primers. […] The fragments were purified using Qiaquick PCR columns (Qiagen), analyzed on an ABI 3130xL genetic analyzer (Applied Biosystems) with peak positions identified by using a set of X-rhodamine (ROX)-labeled MapMarker1000 molecular weight standards (BioVentures). […]
Turning to `O=C(O)C(F)(F)C(F)(F)C(F)(F)C(F)(F)C(F)(F)C(F)(F)C(F)(F)F`, the call was inactive.
`O=S(=O)(O)C(F)(F)C(F)(F)C(F)(F)C(F)(F)C(F)(F)C(F)(F)F`: the outcome was inactive.
Consider `O=P(Oc1ccccc1)(Oc1ccccc1)Oc1ccccc1`, for which the call was inactive.
`CCCCOCN(C(=O)CCl)c1c(CC)cccc1CC`: the call was inactive.
